AmpC detergent = inhibitors of E. coli AmpC beta-lactamase with detergent; AmpC hydrolysis of nitrocefin, absorbance 480 nm, 0.01% Triton; AID 485294; 370,000 tested, 0.041% active; P00811; Potency, µM (top dose mostly 114 µM), for inactives: at the top dose activity change, negative = inhibition, usual class: inhibitors;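 note: 0% = no-compound wells and -100% = no-enzyme wells; nearly all actives have a fitted effect of over 25% in size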
Target sequence (P00811 whole entry, looked up): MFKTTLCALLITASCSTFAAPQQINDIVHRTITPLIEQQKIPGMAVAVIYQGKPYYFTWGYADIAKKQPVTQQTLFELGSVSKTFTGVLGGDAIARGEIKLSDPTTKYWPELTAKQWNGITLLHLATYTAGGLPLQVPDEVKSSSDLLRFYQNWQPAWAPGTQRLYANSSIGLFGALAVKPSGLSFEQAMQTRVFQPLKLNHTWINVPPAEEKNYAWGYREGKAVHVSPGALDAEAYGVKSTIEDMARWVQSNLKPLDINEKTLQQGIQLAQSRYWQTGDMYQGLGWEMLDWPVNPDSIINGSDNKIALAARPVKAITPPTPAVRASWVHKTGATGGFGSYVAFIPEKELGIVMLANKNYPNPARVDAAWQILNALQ
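AmpC (5.3 nM in the dispensed reagent) in 20 mM phosphate pH 7.0 with 0.01% (detergent screen) or 0.0001% Triton X-100 was preincubated with compounds for 15 min at room temperature. Nitrocefin was then added from an 800 uM solution, and hydrolysis was followed at 480 nm.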
Pf growth 96h = inhibits malaria parasite growth, 96 h; P. falciparum luciferase reporter growth, 96 h; AID 504834; Potency, µM (doses to about 28.7 µM), for inactives: at the top dose activity change, negative = inhibition, usual class: inhibitors; 320,000 tested, 6.9% active
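Cell-based qHTS: luciferase-tagged P. falciparum in erythrocytes (2% hematocrit, 0.05% parasitemia final) incubated with compounds for 96 hours, 37 C, 5% CO2; luciferase detection reagent then added and luminescence measured.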
Pf growth 48h = inhibits P. falciparum growth in the first generation, 48 h; 310,000 tested, 5.9% active; Potency, µM (series often up to 28.7 µM), inactives show at the highest dose activity change, negative = inhibition, actives largely listed as inhibitors; P. falciparum luciferase growth in erythrocytes, 48 h
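Compounds are pin-transferred into medium, infected erythrocytes (2% hematocrit, 0.1% parasitemia final) are added, and plates sit one parasite generation at 37 C in 5% CO2. Detection reagent is then added and luminescence measured.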
AmpC inh no detg = AmpC beta-lactamase inhibition without detergent | AmpC nitrocefin hydrolysis, absorbance 480 nm, 0.0001% Triton | Potency, µM (series often up to 57.1 µM), without a hit: at the highest dose activity change, negative = inhibition, actives largely listed as inhibitors | 330,000 tested, 0.52% active | AID 485341;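 note: plate controls were no compound for no effect and no enzyme for full effect; nearly all actives have a fitted effect of over 20% in size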
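20 mM phosphate pH 7.0 + 0.01% (detergent screen) or 0.0001% Triton X-100; 5.3 nM AmpC reagent; cpd preinc 15 min RT; nitrocefin (800 uM stock) to start; A480 q20 s × 4 min; Activity was normalised to no-enzyme and no-compound control wells.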
AMA1 RON2 block = disrupts binding of P. falciparum AMA1 to RON2. 360,000 tested, 0.2% active. AlphaScreen AMA1-biotinylated RON2 peptide binding. Potency, µM (top dose mostly 58.2 µM), for inactives: at the top dose activity change, negative = inhibition, most hits filed as inhibitors. AID 720542;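 note: 0% = vehicle wells and -100% = peptide control; nearly all actives have a fitted effect of over 45% in size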
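AMA1 (3D7) with his tag at 25 nM final met compounds first, then biotinylated RON2 peptide at 25 nM; detection used donor plus acceptor beads, 10 µg/mL apiece, read by AlphaScreen after 30 min at room temperature.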
HCV inh = inhibitors of hepatitis C virus infection. Huh7.5.1 HCVcc-Cre infection, luciferase reporter, 44 h. Potency, µM (titrated, usually from 41.8 µM), for inactives: at the top dose activity change, negative = inhibition, usual class: inhibitors. 340,000 tested, 3.4% active
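Seed cells (1,000/well) for 4 h; treat with compound and infect with HCVcc-Cre, moi about 0.5. Incubate 44 h, then detect luciferase activity.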
Active calls of the source: *; ? = inconclusive; . = no result shown; [ ] = dose if it differs, or a comment. The list is not random: actives were taken first. Their share in the collection is about 11%. Calls come from the whole dose curve; as a rule, active = well fitted curve in the direction sought with a large enough effect; inconclusive = small, poorly fitted or top-dose-only effect, or another doubt; inactive = no such curve, though single readings can be large; an effect the other way counts as inactive or inconclusive. Unless noted, % is set by controls: 0 for no effect and ±100 for the full control effect; potency is the fitted concentration of half-maximal effect.

SMILES	AmpC detergent	Pf growth 96h	Pf growth 48h	AmpC inh no detg	AMA1 RON2 block	HCV inh
CC(=O)N1CCc2cc(S(=O)(=O)NC(Cc3ccccc3)C(=O)Nc3cc(C)ccc3C)ccc21 (stereo not drawn)	2.4%	.	.	.	.	.
Cc1ccc(S(=O)(=O)N2CCCCC2)cc1NC(=O)C1=NN(c2ccccc2)C(=O)CC1	-0.6%	?	?	114.5%	-0.1%	-9.5%
CCc1ccc(CC(=S)N2CCOCC2)cc1	2.9%	?	26.3%	-6.6%	3.3%	3.9%
COC(=O)c1cc2c(ccn2-c2ccc(F)cc2)n1CC(C)C	2.9%	?	?	-18.2%	?	11.2µM*
COc1cccc(CC2(CO)CCCN(Cc3ccc(C)s3)C2)c1 (stereo not drawn)	4.9%	?	?	18.7%	-24.4%	-0.3%
O=C(Nc1ccc(N2CCN(C(=O)c3cccs3)CC2)cc1)c1ccc([N+](=O)[O-])o1	4.0%	9.28µM*	?	1.0%	.	.
Cc1cc(C)cc(NC(=O)Cn2c(=O)n(-c3cc(C)cc(C)c3)c(=O)c3oc4ccccc4c32)c1	-5.7%	.	.	.	.	.
Cc1sc2ncnc(N3CCC(C(=O)Nc4cc(C(F)(F)F)ccc4OCC(F)(F)F)CC3)c2c1C	.	.	.	.	22.5%	7.94µM*
CCOCC(=O)Nc1ccc(S(=O)(=O)Nc2nccs2)cc1	-10.0%	11.7µM*	-4.5%	-3.5%	10.6%	21.3%
O=C(CN1CCN(S(=O)(=O)c2ccccc2)CC1)Nc1ccccc1C(=O)c1ccccc1	-5.9%	4.65µM*	13.1µM*	-2.2%	-9.3%	?
COc1cc(OC)c(OC)cc1CNCCSc1nnnn1-c1ccccc1	10.9%	.	.	.	.	.
Cc1ccc(-n2cc(CN3CCN(c4ccccn4)CC3)c(-c3ccc(F)cc3)n2)cc1	9.4%	-11.6%	9.28µM*	24.8%	13.4%	?
Cc1cc(C)c(Cn2c(C(O)c3ccccc3)nc3ccccc32)c(C)c1 (stereo not drawn)	7.7%	.	.	.	.	.
CC1Sc2ccc(S(=O)(=O)N3CCC(C(=O)Nc4ccc(Cl)cc4)CC3)cc2NC1=O (stereo not drawn)	-2.4%	13.1µM*	?	-51.6%	-2.1%	?
CCOc1ccc(-n2c(SCC(=O)Nc3cc(C)on3)nnc2-c2c[nH]c3ccccc23)cc1	3.3%	5.86µM*	.	-15.5%	5.7%	16.4%
COC(=O)c1ccc(C(=O)OC)c(NC(=O)c2c(-c3ccccc3)c(-c3ccccc3)nn(C)c2=O)c1	-0.2%	.	.	.	.	.
CCOc1ccc(NC(=O)C2(c3cccs3)CCOCC2)cc1	2.2%	.	.	.	.	.
CCOC(=O)N1CCN(C(=O)c2ccc(CNS(=O)(=O)c3ccc(OC)cc3)cc2)CC1	-7.3%	-16.7%	-18.9%	46.1%	1.0%	20.3%
COc1cccc(-c2cc(C(F)(F)F)n3ncc(C(=O)OC(C)C)c3n2)c1	7.6%	.	.	.	.	.
O=C(Nc1ccc(N2CCN(C(=O)c3cccs3)CC2)cc1)c1cccnc1	2.3%	2.94µM*	?	-15.0%	9.5%	-1.9%
COc1ccccc1N1CCN(C(=O)c2cc3c(C)nc4ccccc4c3o2)CC1	-4.5%	11.3%	?	211.4%	-7.0%	6.31µM*
COc1cc(C#Cc2c(-c3cncn3C)n(C)c3ccc(Br)cc23)cc(OC)c1	.	.	.	71.9%	4.5%	1.12µM*
COc1ccc(CCNC(=O)CSc2nc3ccccc3nc2Cc2ccc(Cl)cc2)cc1OC	-2.3%	.	.	.	.	.
CCOC(=O)c1cnc2c(C)cccc2c1NCCc1ccc(OC)c(OC)c1	?	4.15µM*	?	137.9%	-15.1%	?
O=c1ccc2nc3ccccc3sc-2c1	.	.	.	.	14.1µM*	.
Cc1c(Cl)cccc1NC(=O)C1Cc2ccccc2CN1C(=O)c1ccccc1 (stereo not drawn)	-7.0%	9.28µM*	-11.6%	-56.6%	11.3%	-8.4%

Bioassay records deposited in PubChem by National Center for Advancing Translational Sciences (NCATS).
